# Reference: the supplement of paper PMC7411054
# Where a name gives a salt, the structure may show the parent alone.
# How the values were obtained:
# Assay in all cases: lowest phenotypically active concentration; higher = less potent
# Details in all cases: treatment time: 24 h
# A549-ACTB-RAB5A = system: A549-ACTB-RAB5A
# How it was run: (§1)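 Four wells per concentration (0.3, 1, 3 or 9 µM) were treated for 24 h in each of fifteen gene-edited reporter lines from A549, HepG2 and WPMY1 cells, then imaged live. After normalising live-cell features to solvent control wells, deviation was defined as ≥3 of 4 wells lying past the 95th percentile of control Euclidean distances. Reproducibility was defined as a median replicate Pearson correlation above the 95th percentile of non-replicates. Both had to hold for phenotypic activity.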
# A549-CANX-COX4 = system: A549-CANX-COX4
# How it was run: as §1
# A549-TP53BP1-CLTA = system: A549-TP53BP1-CLTA
# How it was run: as §1
# A549-TUBA1B-RELA = system: A549-TUBA1B-RELA
# How it was run: as §1
# HepG2-ACTB-RAB5A = system: HepG2-ACTB-RAB5A
# How it was run: as §1
# HepG2-TP53BP1-CLTA = system: HepG2-TP53BP1-CLTA
# How it was run: as §1
# WPMY1-ACTB-RAB5A = system: WPMY1-ACTB-RAB5A
# How it was run: as §1
# WPMY1-CANX-COX4 = system: WPMY1-CANX-COX4
# How it was run: as §1
# WPMY1-TP53BP1-CLTA = system: WPMY1-TP53BP1-CLTA
# How it was run: as §1
# WPMY1-TUBA1B-RELA = system: WPMY1-TUBA1B-RELA
# How it was run: as §1
smiles,measurement,setting,value
CC[C@H]1CN2CCc3cc(OC)c(OC)cc3[C@@H]2C[C@@H]1C[C@H]1NCCc2cc(OC)c(OC)cc21 [emetine],lowest phenotypically active concentration,A549-ACTB-RAB5A,≤ 0.3 µM
same,lowest phenotypically active concentration,A549-CANX-COX4,≤ 0.3 µM
same,lowest phenotypically active concentration,A549-TP53BP1-CLTA,≤ 0.3 µM
same,lowest phenotypically active concentration,A549-TUBA1B-RELA,≤ 0.3 µM
same,lowest phenotypically active concentration,HepG2-ACTB-RAB5A,≤ 0.3 µM
same,lowest phenotypically active concentration,HepG2-TP53BP1-CLTA,≤ 0.3 µM
same,lowest phenotypically active concentration,WPMY1-ACTB-RAB5A,≤ 0.3 µM
same,lowest phenotypically active concentration,WPMY1-CANX-COX4,≤ 0.3 µM
same,lowest phenotypically active concentration,WPMY1-TP53BP1-CLTA,≤ 0.3 µM
same,lowest phenotypically active concentration,WPMY1-TUBA1B-RELA,≤ 0.3 µM
CN1C[C@H](C(=O)N[C@]2(C)O[C@@]3(O)[C@@H]4CCCN4C(=O)[C@H](Cc4ccccc4)N3C2=O)C[C@@H]2c3cccc4[nH]cc(c34)C[C@H]21.CN1C[C@H](C(=O)N[C@]2(C)O[C@@]3(O)[C@@H]4CCCN4C(=O)[C@H](Cc4ccccc4)N3C2=O)C[C@@H]2c3cccc4[nH]cc(c34)C[C@H]21 [dihydroergotamine],lowest phenotypically active concentration,A549-ACTB-RAB5A,9 µM
same,lowest phenotypically active concentration,A549-TP53BP1-CLTA,9 µM
same,lowest phenotypically active concentration,A549-TUBA1B-RELA,9 µM
same,lowest phenotypically active concentration,HepG2-ACTB-RAB5A,9 µM
same,lowest phenotypically active concentration,HepG2-TP53BP1-CLTA,9 µM
same,lowest phenotypically active concentration,WPMY1-TP53BP1-CLTA,9 µM
C/C=C(/C)C(=O)O[C@H]1C(C)=C2[C@H]([C@@H]1OC(=O)CCCCCCC)[C@@](C)(OC(C)=O)C[C@H](OC(=O)CCC)[C@@]1(O)[C@H]2OC(=O)[C@@]1(C)O [Thapsigargin],lowest phenotypically active concentration,A549-ACTB-RAB5A,≤ 0.3 µM
same,lowest phenotypically active concentration,A549-CANX-COX4,≤ 0.3 µM
same,lowest phenotypically active concentration,A549-TP53BP1-CLTA,≤ 0.3 µM
same,lowest phenotypically active concentration,A549-TUBA1B-RELA,≤ 0.3 µM
same,lowest phenotypically active concentration,HepG2-ACTB-RAB5A,≤ 0.3 µM
same,lowest phenotypically active concentration,HepG2-TP53BP1-CLTA,≤ 0.3 µM
same,lowest phenotypically active concentration,WPMY1-ACTB-RAB5A,≤ 0.3 µM
same,lowest phenotypically active concentration,WPMY1-CANX-COX4,≤ 0.3 µM
same,lowest phenotypically active concentration,WPMY1-TP53BP1-CLTA,≤ 0.3 µM
same,lowest phenotypically active concentration,WPMY1-TUBA1B-RELA,≤ 0.3 µM
COc1ccc(CCN2CCC(Nc3nc4ccccc4n3Cc3ccc(F)cc3)CC2)cc1 [astemizole],lowest phenotypically active concentration,A549-ACTB-RAB5A,1 µM
same,lowest phenotypically active concentration,A549-CANX-COX4,9 µM
same,lowest phenotypically active concentration,A549-TP53BP1-CLTA,3 µM
same,lowest phenotypically active concentration,A549-TUBA1B-RELA,1 µM
same,lowest phenotypically active concentration,HepG2-ACTB-RAB5A,3 µM
same,lowest phenotypically active concentration,HepG2-TP53BP1-CLTA,3 µM
same,lowest phenotypically active concentration,WPMY1-ACTB-RAB5A,3 µM
same,lowest phenotypically active concentration,WPMY1-CANX-COX4,3 µM
same,lowest phenotypically active concentration,WPMY1-TP53BP1-CLTA,9 µM
same,lowest phenotypically active concentration,WPMY1-TUBA1B-RELA,3 µM
CC[C@]12C=CCN3CC[C@]4(C(=C(C(=O)OC)C1)Nc1ccccc14)[C@@H]32 [Tabersonine dichlorhydrate],lowest phenotypically active concentration,A549-ACTB-RAB5A,9 µM
same,lowest phenotypically active concentration,A549-CANX-COX4,9 µM
same,lowest phenotypically active concentration,A549-TUBA1B-RELA,9 µM
same,lowest phenotypically active concentration,HepG2-ACTB-RAB5A,9 µM
same,lowest phenotypically active concentration,HepG2-TP53BP1-CLTA,9 µM
same,lowest phenotypically active concentration,WPMY1-ACTB-RAB5A,9 µM
same,lowest phenotypically active concentration,WPMY1-CANX-COX4,9 µM
same,lowest phenotypically active concentration,WPMY1-TP53BP1-CLTA,9 µM
same,lowest phenotypically active concentration,WPMY1-TUBA1B-RELA,9 µM
CCn1cnc2c(Nc3cccc(Cl)c3)nc(N[C@H]3CCCC[C@H]3N)nc21,lowest phenotypically active concentration,A549-ACTB-RAB5A,1 µM
same,lowest phenotypically active concentration,A549-CANX-COX4,3 µM
same,lowest phenotypically active concentration,A549-TP53BP1-CLTA,1 µM
same,lowest phenotypically active concentration,A549-TUBA1B-RELA,1 µM
same,lowest phenotypically active concentration,HepG2-ACTB-RAB5A,1 µM
same,lowest phenotypically active concentration,HepG2-TP53BP1-CLTA,1 µM
same,lowest phenotypically active concentration,WPMY1-ACTB-RAB5A,3 µM
same,lowest phenotypically active concentration,WPMY1-CANX-COX4,1 µM
same,lowest phenotypically active concentration,WPMY1-TP53BP1-CLTA,1 µM
same,lowest phenotypically active concentration,WPMY1-TUBA1B-RELA,1 µM
C[C@@H]1C[C@@H]([C@H](O)CC2CC(=O)NC(=O)C2)C(=O)[C@@H](C)C1 [Cycloheximide],lowest phenotypically active concentration,A549-CANX-COX4,≤ 0.3 µM
same,lowest phenotypically active concentration,A549-TP53BP1-CLTA,≤ 0.3 µM
same,lowest phenotypically active concentration,HepG2-ACTB-RAB5A,≤ 0.3 µM
same,lowest phenotypically active concentration,HepG2-TP53BP1-CLTA,3 µM
same,lowest phenotypically active concentration,WPMY1-ACTB-RAB5A,1 µM
same,lowest phenotypically active concentration,WPMY1-CANX-COX4,≤ 0.3 µM
same,lowest phenotypically active concentration,WPMY1-TP53BP1-CLTA,≤ 0.3 µM
same,lowest phenotypically active concentration,WPMY1-TUBA1B-RELA,≤ 0.3 µM
"Cc1c(C(=O)c2cccc3ccccc23)c2cccc3c2n1[C@H](CN1CCOCC1)CO3 [WIN 55,212-2 mesylate]",lowest phenotypically active concentration,WPMY1-ACTB-RAB5A,9 µM
same,lowest phenotypically active concentration,WPMY1-CANX-COX4,9 µM
same,lowest phenotypically active concentration,WPMY1-TP53BP1-CLTA,9 µM
C[C@H]1CCCC=C[C@@H]2C[C@H](O)C[C@H]2[C@H](O)C=CC(=O)O1 [brefeldin-a],lowest phenotypically active concentration,A549-CANX-COX4,≤ 0.3 µM
same,lowest phenotypically active concentration,A549-TP53BP1-CLTA,≤ 0.3 µM
same,lowest phenotypically active concentration,HepG2-ACTB-RAB5A,≤ 0.3 µM
same,lowest phenotypically active concentration,HepG2-TP53BP1-CLTA,≤ 0.3 µM
same,lowest phenotypically active concentration,WPMY1-ACTB-RAB5A,≤ 0.3 µM
same,lowest phenotypically active concentration,WPMY1-CANX-COX4,≤ 0.3 µM
same,lowest phenotypically active concentration,WPMY1-TP53BP1-CLTA,≤ 0.3 µM
same,lowest phenotypically active concentration,WPMY1-TUBA1B-RELA,≤ 0.3 µM
C[C@H]1CC[C@@H]2N(C1)C[C@H]1[C@@H]3C[C@H]4[C@@H](CC(=O)[C@H]5C[C@@H](O)CC[C@@]54C)[C@@H]3CC[C@H]1[C@]2(C)O [Imperialine],lowest phenotypically active concentration,WPMY1-ACTB-RAB5A,≤ 0.3 µM
same,lowest phenotypically active concentration,WPMY1-CANX-COX4,≤ 0.3 µM
CC[C@H]1CN2CCC1C[C@H]2[C@H](O)c1ccnc2ccc(OC)cc12 (some centres not stated) [Hydroquinine hydrobromide hydrate],lowest phenotypically active concentration,WPMY1-TP53BP1-CLTA,9 µM
C=C(C)[C@H]1Cc2c(ccc3c2O[C@@H]2COc4cc(OC)c(OC)cc4[C@@H]2C3=O)O1 [Rotenone],lowest phenotypically active concentration,A549-CANX-COX4,≤ 0.3 µM
same,lowest phenotypically active concentration,A549-TP53BP1-CLTA,≤ 0.3 µM
same,lowest phenotypically active concentration,HepG2-ACTB-RAB5A,≤ 0.3 µM
same,lowest phenotypically active concentration,HepG2-TP53BP1-CLTA,≤ 0.3 µM
same,lowest phenotypically active concentration,WPMY1-ACTB-RAB5A,≤ 0.3 µM
same,lowest phenotypically active concentration,WPMY1-CANX-COX4,1 µM
same,lowest phenotypically active concentration,WPMY1-TP53BP1-CLTA,≤ 0.3 µM
same,lowest phenotypically active concentration,WPMY1-TUBA1B-RELA,1 µM
CN1C(=O)CN=C(c2ccccc2)c2cc(Cl)ccc21 [diazepam],lowest phenotypically active concentration,HepG2-ACTB-RAB5A,9 µM
C[C@]12CC[C@H](O)C[C@H]1CC[C@@H]1[C@@H]2CC[C@]2(C)[C@@H](C3=CC(=O)OC3)CC[C@]12O [Digitoxigenin],lowest phenotypically active concentration,A549-CANX-COX4,≤ 0.3 µM
same,lowest phenotypically active concentration,A549-TP53BP1-CLTA,≤ 0.3 µM
same,lowest phenotypically active concentration,HepG2-ACTB-RAB5A,≤ 0.3 µM
same,lowest phenotypically active concentration,HepG2-TP53BP1-CLTA,1 µM
same,lowest phenotypically active concentration,WPMY1-ACTB-RAB5A,≤ 0.3 µM
same,lowest phenotypically active concentration,WPMY1-CANX-COX4,≤ 0.3 µM
same,lowest phenotypically active concentration,WPMY1-TP53BP1-CLTA,≤ 0.3 µM
same,lowest phenotypically active concentration,WPMY1-TUBA1B-RELA,≤ 0.3 µM
C=C1C/C(=C\C)C(=O)O[C@@H]2CCN3CC=C(COC(=O)[C@]1(C)O)[C@H]23 [Seneciphylline],lowest phenotypically active concentration,HepG2-TP53BP1-CLTA,9 µM
C[C@H]1C(=O)O[C@@H]2CCN3CC=C(COC(=O)[C@](C)(O)[C@]1(C)O)[C@H]23 [Monocrotaline],lowest phenotypically active concentration,A549-TUBA1B-RELA,3 µM
CC(C)C[C@H]1C(=O)N2CCC[C@H]2[C@]2(O)O[C@](NC(=O)[C@@H]3C=C4c5cccc6[nH]c(Br)c(c56)C[C@H]4N(C)C3)(C(C)C)C(=O)N12 [bromocriptine],lowest phenotypically active concentration,A549-TP53BP1-CLTA,9 µM
same,lowest phenotypically active concentration,HepG2-ACTB-RAB5A,9 µM
same,lowest phenotypically active concentration,HepG2-TP53BP1-CLTA,9 µM
same,lowest phenotypically active concentration,WPMY1-TP53BP1-CLTA,9 µM
C[C@@H](CO)NC(=O)[C@@H]1C=C2c3cccc4[nH]cc(c34)C[C@H]2N(C)C1 [Ergobasine],lowest phenotypically active concentration,A549-TP53BP1-CLTA,9 µM
same,lowest phenotypically active concentration,WPMY1-CANX-COX4,9 µM
same,lowest phenotypically active concentration,WPMY1-TP53BP1-CLTA,9 µM
O=C1NC(=S)N(c2cccc(Br)c2)C(=O)/C1=C/c1ccco1,lowest phenotypically active concentration,A549-TUBA1B-RELA,9 µM
same,lowest phenotypically active concentration,WPMY1-ACTB-RAB5A,3 µM
same,lowest phenotypically active concentration,WPMY1-CANX-COX4,9 µM
same,lowest phenotypically active concentration,WPMY1-TP53BP1-CLTA,9 µM
same,lowest phenotypically active concentration,WPMY1-TUBA1B-RELA,9 µM
Cc1sc2c(c1C)C(c1ccc(Cl)cc1)=N[C@H](CC(=O)OC(C)(C)C)c1nnc(C)n1-2,lowest phenotypically active concentration,HepG2-ACTB-RAB5A,9 µM
same,lowest phenotypically active concentration,WPMY1-TUBA1B-RELA,9 µM
N[C@@H]1C[C@H]1c1cc(F)cc(F)c1OCc1ccccc1,lowest phenotypically active concentration,WPMY1-ACTB-RAB5A,9 µM
same,lowest phenotypically active concentration,WPMY1-TP53BP1-CLTA,9 µM
O=C1C=C2C=C[C@@H]3C[C@@]2(O1)[C@H]1CCCCN31 [Securinine],lowest phenotypically active concentration,WPMY1-TUBA1B-RELA,9 µM
C[C@H](N)Cc1ccccc1 [dextroamphetamine],lowest phenotypically active concentration,A549-ACTB-RAB5A,3 µM
same,lowest phenotypically active concentration,A549-TUBA1B-RELA,3 µM
COc1cc2c(cc1O)C[C@H]1c3c(cc(O)c(OC)c3-2)CCN1C [Boldine],lowest phenotypically active concentration,A549-TUBA1B-RELA,9 µM
same,lowest phenotypically active concentration,HepG2-ACTB-RAB5A,9 µM
